Compound activity as filed in PubChem.
SMN2 splice up: qHTS Assay for Enhancers of SMN2 Splice Variant Expression | HEK293 SMN2-luciferase splicing reporter, luminescence, 30-36 h | Potency, µM (titrated, usually from 46.1 µM), hits mostly activators | actives 2.8% (n = 210,000); further: nearly all actives have a fitted effect of over 55% in size
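HEK293 cells carry an SMN2 minigene-luciferase reporter in which exon 7 inclusion puts luciferase in frame. Cells were seeded at 2000 cells/well, attached for 10-12 hours, then exposed to compounds for 30-36 hours at 37C before ONE-Glo luminescence.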
NPC1 prom act: qHTS Assay for NPC1 Promoter Activators; Huh7 NPC1 promoter luciferase reporter, 24 h; Potency, µM (titrated, usually from 9.22 µM), usual class: activators; actives 2.4% (n = 320,000); further: nearly all actives have a fitted effect of over 60% in size
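Stably transfected Huh7 (NPC1 promoter→luciferase), 1500 cells/well in Opti-MEM + 10% FBS, 2 h settle, then compound 24 h at 37 °C. Luminescence after 10 min with Amplite reagent.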
ELG1 genotoxic: qHTS screen for small molecules that induce genotoxicity in human embryonic kidney (HEK293T) cells expressing luciferase-tagged ELG1. AID 504466, 2011. Potency, µM (doses to about 46 µM), hits mostly activators. actives 1.3% (n = 330,000). HEK293T ELG1-luciferase reporter, luminescence, 16 h; further: nearly all actives have a fitted effect of over 60% in size
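Luminescence read-out: rising ELG1-luciferase signal, reflecting elevated ELG1 protein under genetic stress, flags genotoxic compounds. Cells were treated for 16 hr at 37 °C before ONE-Glo detection.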
Rab9 promoter act: qHTS Assay for Rab9 Promoter Activators; actives 2.8% (n = 320,000); AID 485297, 2010; Huh7 Rab9 promoter-luciferase reporter, luminescence, 24 h; Potency, µM (highest dose often 9.22 µM), hits mostly activators; further: nearly all actives have a fitted effect of over 60% in size
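Huh7 reporter line, Rab9 promoter upstream of luciferase. Compound exposure 24 h at 37 °C in reduced-serum medium with 10% FBS. Read-out: luminescence.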
KinaseGlo FLuc: Counterscreen for Luciferase (Kinase-Glo TM) Inhibition | Kinase-Glo luciferase, ATP luminescence, 8 min | Potency, µM (doses to about 38.3 µM), most hits filed as inhibitors | actives 0.28% (n = 200,000) | AID 1379, 2008; further: nearly all actives have a fitted effect of over 60% in size
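Compound is pinned into ATP-containing buffer (10 uM ATP, imidazole pH 7.2, 7 mM MgCl2). Kinase-Glo luciferase reagent is then added. Light output is recorded following an 8-min room-temperature incubation.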
FLuc counter: qHTS profiling assay for firefly luciferase inhibitor/activator using purifed enzyme and Km concentrations of substrates (counterscreen for miR-21 project). actives 6.9% (n = 360,000). purified FLuc, Km substrates, luminescence inhibition. Potency, µM (doses to about 57.5 µM), actives largely listed as inhibitors. Luciferin 4-monooxygenase (Photinus pyralis), P08659. AID 588342, 2011; further: nearly all actives have a fitted effect of over 55% in size
Target sequence (P08659 whole entry, looked up): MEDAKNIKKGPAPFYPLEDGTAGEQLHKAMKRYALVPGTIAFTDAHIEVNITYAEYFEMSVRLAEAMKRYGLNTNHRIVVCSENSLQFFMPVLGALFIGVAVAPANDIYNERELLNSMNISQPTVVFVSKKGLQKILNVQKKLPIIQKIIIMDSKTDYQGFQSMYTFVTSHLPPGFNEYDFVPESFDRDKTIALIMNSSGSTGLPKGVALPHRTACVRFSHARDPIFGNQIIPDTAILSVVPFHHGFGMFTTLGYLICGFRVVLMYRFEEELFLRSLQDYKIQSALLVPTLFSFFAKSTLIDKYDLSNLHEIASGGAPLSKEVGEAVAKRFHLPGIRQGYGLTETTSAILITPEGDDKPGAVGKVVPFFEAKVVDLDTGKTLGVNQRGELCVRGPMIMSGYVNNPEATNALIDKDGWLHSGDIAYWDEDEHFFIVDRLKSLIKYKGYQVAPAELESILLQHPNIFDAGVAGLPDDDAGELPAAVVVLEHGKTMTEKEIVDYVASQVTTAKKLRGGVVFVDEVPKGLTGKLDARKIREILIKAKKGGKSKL
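Biochemical qHTS of compounds, final roughly 60 µM downward over six points, against 10 nM purified firefly luciferase using Km concentrations of substrates (10 uM D-luciferin, 10 uM ATP) in Tris acetate pH 7.5 buffer; luminescence output.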
A number is an active result; [ ] = another dose, or the depositor's remark. In the library only some 7.3% were active in any assay of this set; here they are far more common. The call rests on the fitted dose curve; in most records, active means well fitted curve in the direction sought with a large enough effect; inconclusive means small, poorly fitted or top-dose-only effect, or another doubt; inactive means no such curve, though single readings can be large; an effect the other way counts as inactive or inconclusive.

Results for O=C(Cc1ccc(Cl)cc1)Nc1ccc(-c2cc3ccccc3oc2=O)c(Cl)c1 ?
SMN2 splice up: inactive; NPC1 prom act: inactive; ELG1 genotoxic: inactive; Rab9 promoter act: inactive; KinaseGlo FLuc: inactive; FLuc counter: inactive

What do the screens show for `COc1ccc(CCNc2nc(-c3sc(N)nc3C)cs2)cc1OC`?
SMN2 splice up: inactive; NPC1 prom act: inactive; ELG1 genotoxic: inactive; Rab9 promoter act: inactive; KinaseGlo FLuc: inactive; FLuc counter: inconclusive

What do the screens show for `Oc1ccc(N=C/C=C/c2ccc(Br)cc2)cc1-c1nc2ccccc2s1`?
SMN2 splice up: inactive[1.84 µM]; NPC1 prom act: 3.2µM; ELG1 genotoxic: inconclusive; Rab9 promoter act: inconclusive; KinaseGlo FLuc: inactive; FLuc counter: 7.6µM

What do the screens show for `Cc1ccc(NC(=S)N2CCC(c3ccccc3)C2)c(Cl)c1` (configuration not stated)?
SMN2 splice up: 11.2µM; NPC1 prom act: 0.501µM; ELG1 genotoxic: 2.31µM; Rab9 promoter act: 0.282µM; KinaseGlo FLuc: inactive; FLuc counter: 1.51µM

What do the screens show for `CCOC(=O)C1=C(COC(=O)c2cccc(Br)c2)NC(=O)NC1C` (configuration not stated)?
NPC1 prom act: inactive; ELG1 genotoxic: inactive; Rab9 promoter act: inactive; FLuc counter: inactive

Results for C/C(N)=C(/C#N)C(=O)CSc1nnc(-c2ccc3c(c2)OCO3)o1 ?
SMN2 splice up: 1.1µM; NPC1 prom act: 0.28µM; ELG1 genotoxic: 0.58µM; Rab9 promoter act: 0.1µM; KinaseGlo FLuc: inactive; FLuc counter: 0.27µM

Results for COc1ccc(-n2cc(-c3ccccc3)nc2SCC(=O)Nc2ccccc2)cc1Cl ?
FLuc counter: inactive

What do the screens show for `NC(=O)N/N=C/c1cn(-c2ccccc2)nc1-c1ccccc1`?
SMN2 splice up: inconclusive; NPC1 prom act: inactive; ELG1 genotoxic: inconclusive; Rab9 promoter act: inactive; KinaseGlo FLuc: inconclusive; FLuc counter: 6.75µM

What do the screens show for `COc1ccccc1CNC(=O)CCCCn1c(=O)c2ccccc2n(CC(=O)Nc2cccc(Cl)c2)c1=O`?
SMN2 splice up: inactive; FLuc counter: inactive

How did CC1=CC(=O)C2=C(C)C[C@H](OC(=O)Cc3ccccc3)C3[C@H](OC(=O)[C@H]3C)C12 (some centres not stated) do in these assays?
SMN2 splice up: inactive; KinaseGlo FLuc: inactive

Results for O=C(N/N=C/c1ccoc1)c1ccc(Cl)cc1 ?
NPC1 prom act: inactive; ELG1 genotoxic: inactive; Rab9 promoter act: inactive; FLuc counter: inconclusive

What do the screens show for `CCN(CC)CCCNC(=O)c1ccc2c(c1)NC(=O)C(CS(=O)(=O)Cc1cccc(Br)c1)N2` (configuration not stated)?
FLuc counter: inactive

What do the screens show for `O=C(CCNC(=O)c1ccccc1Cl)Nc1ccc2c(c1)OCO2`?
SMN2 splice up: inactive; NPC1 prom act: inactive; ELG1 genotoxic: inactive; Rab9 promoter act: inactive; KinaseGlo FLuc: inactive; FLuc counter: inactive

How did O=c1c2ccccc2nc(SCc2nc3ccccc3s2)n1CCCO do in these assays?
SMN2 splice up: 14.1µM; NPC1 prom act: inconclusive; ELG1 genotoxic: inconclusive; Rab9 promoter act: 2.82µM; KinaseGlo FLuc: inactive; FLuc counter: 13.5µM

How did COc1ccc(C(=O)COC(=O)CCc2ccccc2)cc1 do in these assays?
NPC1 prom act: inactive; ELG1 genotoxic: inactive; Rab9 promoter act: inactive; FLuc counter: 26.9µM

How did Cc1ccc(-n2ncc3c(N4CCCCCC4)ncnc32)cc1Cl do in these assays?
FLuc counter: 0.43µM

How did CCCSc1ncc(Cl)c(C(=O)Nc2c(C(=O)c3ccc(F)cc3)oc3ccccc23)n1 do in these assays?
SMN2 splice up: inactive; FLuc counter: inactive

Results for CCOc1nc(-c2ccccc2)ccc1-c1noc(-c2ccco2)n1 ?
SMN2 splice up: inactive; NPC1 prom act: inactive; ELG1 genotoxic: inactive; Rab9 promoter act: inactive; KinaseGlo FLuc: inactive; FLuc counter: inactive

What do the screens show for `COC(=O)c1ccc2nc(NC(=O)CSCC(=O)OCC(=O)c3ccccc3)sc2c1`?
SMN2 splice up: inactive; NPC1 prom act: inactive; ELG1 genotoxic: inactive; Rab9 promoter act: inactive; KinaseGlo FLuc: inactive; FLuc counter: 17µM

How did COc1cc(C(=O)N/N=C/c2ccc(OC(=O)c3ccccc3Cl)c(OC)c2)ccc1O do in these assays?
NPC1 prom act: inactive; ELG1 genotoxic: inactive; Rab9 promoter act: inactive; FLuc counter: inconclusive

Results for COc1ccc(-c2cc(=O)oc3c(C)c(OCC(=O)Nc4cccnc4)ccc23)cc1 ?
NPC1 prom act: inactive; ELG1 genotoxic: inactive; Rab9 promoter act: inactive; FLuc counter: inactive

Results for Cc1ccc(-c2nc3n(n2)C(c2ccccc2C)C=C(c2ccc(Cl)cc2)N3)cc1 (configuration not stated) ?
SMN2 splice up: inactive; FLuc counter: inactive

Results for CN(C)c1ccc(CNC(=O)Cn2c(=O)oc3cc(S(=O)(=O)N4CCCCCC4)ccc32)cc1 ?
FLuc counter: inactive

Results for CC(=O)O[C@@H]1CC[C@]2(C)C(=C[C@@H]([C@@H]3C=C4C[C@@H](OC(C)=O)CC[C@]4(C)C4=C3[C@H]3C[C@@H]5O[C@@]6(CC[C@H](C)CO6)[C@@H](C)[C@@H]5[C@@]3(C)CC4)C3=C2CC[C@@]2(C)[C@H]4[C@@H](C)[C@]5(CC[C@H](C)CO5)O[C@@H]4C[C@H]32)C1 ?
SMN2 splice up: inactive[9.22 µM]; KinaseGlo FLuc: inactive[7.66 µM]

What do the screens show for `O=C(Nc1ccccc1C(=O)O)c1cccc(S(=O)(=O)N2CCCC2)c1`?
SMN2 splice up: inactive; FLuc counter: 12µM

What do the screens show for `COc1ccc(-c2c(C)nn3c(N)c(-c4ccccc4)cnc23)cc1OC`?
NPC1 prom act: inactive; ELG1 genotoxic: inactive; Rab9 promoter act: inactive; FLuc counter: inconclusive

How did Cc1csc(NC(=O)CSc2nnc(-c3ccccc3)o2)n1 do in these assays?
SMN2 splice up: 11.2µM; NPC1 prom act: 3.16µM; ELG1 genotoxic: 5.01µM; Rab9 promoter act: 2µM; KinaseGlo FLuc: inactive; FLuc counter: inactive

What do the screens show for `COc1ccc(NC(=S)N/C(=N/CS(=O)(=O)c2ccccc2)c2ccccc2)cc1`?
SMN2 splice up: inactive; NPC1 prom act: 2.8µM; ELG1 genotoxic: inconclusive; Rab9 promoter act: inconclusive; KinaseGlo FLuc: inactive; FLuc counter: 2.7µM

How did COc1cccc(/C=N/Nc2c(Cl)cncc2Cl)c1O do in these assays?
NPC1 prom act: inconclusive; ELG1 genotoxic: inactive; Rab9 promoter act: inactive; FLuc counter: 9.5µM

What do the screens show for `CCOC(=O)N1CCC(NC(=O)c2cnn(-c3ccc(C)cc3)c2C2CCN(C(=O)OC(C)(C)C)CC2)CC1`?
FLuc counter: inactive

How did COc1cc(OC)c2c(-c3cccc(/C=C/c4ccc(F)cc4)c3)cc(=O)oc2c1 do in these assays?
ELG1 genotoxic: inconclusive; KinaseGlo FLuc: inactive

How did Nc1nc2c(s1)CC(c1ccccc1)CC2 (configuration not stated) do in these assays?
SMN2 splice up: inactive; NPC1 prom act: inactive; ELG1 genotoxic: inactive; Rab9 promoter act: inactive; KinaseGlo FLuc: inactive; FLuc counter: 24µM

How did CCc1nnc(NS(=O)(=O)c2ccc(NC(=O)c3ccc(Br)cc3)cc2)s1 do in these assays?
NPC1 prom act: inactive; ELG1 genotoxic: inactive; Rab9 promoter act: inactive; FLuc counter: 27µM

How did CCOc1ccccc1NC(=O)c1ccccc1-c1nc(-c2ccccc2OC)no1 do in these assays?
NPC1 prom act: inactive; ELG1 genotoxic: inactive; Rab9 promoter act: inactive; FLuc counter: 11µM

What do the screens show for `COc1ccc(Nc2ccnc(Nc3ccc(OC)cc3)n2)cc1`?
SMN2 splice up: inactive; NPC1 prom act: inconclusive; ELG1 genotoxic: inactive; Rab9 promoter act: inconclusive; KinaseGlo FLuc: inactive; FLuc counter: 7.57µM
